Test results as given in article PMC8384837, “Expanding the binding specificity for RNA recognition by a PUF domain”.
Substitutions are numbered along the chain they refer to.

Assays:
Test in all cases: yeast three-hybrid, YBZ-1, SC-Leu-His + 0.5 mM 3-AT, 4 days
Settings in all cases: tags: N-Gal4 AD-HA kept; label: inside an RPR1-promoter hybrid RNA with tandem MS2 sites; ssRNA
PUM1 PUF domain R7-LFD = PUM1 PUF domain R7-LFD (Homo sapiens, UniProt Q14671 828-1176, S1079L;N1080F;E1083D)
Method in brief: (§1)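 Repeat regions from input (SC-Leu) and selection (SC-Leu-His + 0.5 mM 3-AT) plates were PCR-amplified and Illumina-sequenced after four days of growth. The cells were strain YBZ-1 with a LexA–MS2 coat fusion and a HIS3 reporter, co-expressing Pumilio-1 PUF domain libraries and matching RNA elements from a centromeric plasmid. The interaction score is the log change in variant frequency from input to selection, taken in log2 with a pseudocount of 1 for absent variants.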

PUM1 PUF domain R5-WGF = PUM1 PUF domain R5-WGF (Homo sapiens, UniProt Q14671 828-1176, C1007W;R1008G;Q1011F)
Method in brief: as §1

PUM1 PUF domain R5-DME = PUM1 PUF domain R5-DME (Homo sapiens, UniProt Q14671 828-1176, C1007D;R1008M;Q1011E)
Method in brief: as §1

PUM1 PUF domain R6-WWA = biological target: T1, PUM1 PUF domain R6-WWA (Homo sapiens, UniProt Q14671 828-1176, N1043W;Y1044W;Q1047A)
T1 sequence: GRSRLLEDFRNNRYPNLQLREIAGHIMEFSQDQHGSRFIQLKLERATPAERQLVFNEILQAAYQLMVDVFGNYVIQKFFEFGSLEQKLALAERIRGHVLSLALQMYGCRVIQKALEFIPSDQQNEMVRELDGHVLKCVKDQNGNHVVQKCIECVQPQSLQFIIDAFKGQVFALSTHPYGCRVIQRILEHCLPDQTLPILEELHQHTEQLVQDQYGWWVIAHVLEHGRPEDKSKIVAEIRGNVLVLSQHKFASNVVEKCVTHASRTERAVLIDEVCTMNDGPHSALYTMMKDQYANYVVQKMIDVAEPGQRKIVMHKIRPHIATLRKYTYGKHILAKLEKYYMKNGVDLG
Method in brief: as §1

PUM1 PUF domain R5-DWM = PUM1 PUF domain R5-DWM (Homo sapiens, UniProt Q14671 828-1176, C1007D;R1008W;Q1011M)
Method in brief: as §1

PUM1 PUF domain R8-RWH = PUM1 PUF domain R8-RWH (Homo sapiens, UniProt Q14671 828-1176, N1122R;Y1123W;Q1126H)
Method in brief: as §1

PUM1 PUF domain R4-CRV = PUM1 PUF domain R4-CRV (Homo sapiens, UniProt Q14671 828-1176, N971C;H972R;Q975V)
Method in brief: as §1

PUM1 PUF domain R4-DYL = PUM1 PUF domain R4-DYL (Homo sapiens, UniProt Q14671 828-1176, N971D;H972Y;Q975L)
Method in brief: as §1

PUM1 PUF domain R8-KFT = PUM1 PUF domain R8-KFT (Homo sapiens, UniProt Q14671 828-1176, N1122K;Y1123F;Q1126T)
Method in brief: as §1

PUM1 PUF domain R6-FYA = biological target: T2, PUM1 PUF domain R6-FYA (Homo sapiens, UniProt Q14671 828-1176, N1043F;Q1047A)
T2 sequence: T1 sequence with W216F, W217Y
Method in brief: as §1

PUM1 PUF domain R3-GHH = PUM1 PUF domain R3-GHH (Homo sapiens, UniProt Q14671 828-1176, C935G;R936H;Q939H)
Method in brief: as §1

PUM1 PUF domain R6-LFT = biological target: T3, PUM1 PUF domain R6-LFT (Homo sapiens, UniProt Q14671 828-1176, N1043L;Y1044F;Q1047T)
T3 sequence: T1 sequence with W216L, W217F, A220T
Method in brief: as §1

PUM1 PUF domain R3-VYY = PUM1 PUF domain R3-VYY (Homo sapiens, UniProt Q14671 828-1176, C935V;R936Y;Q939Y)
Method in brief: as §1

PUM1 PUF domain R3-QPG = PUM1 PUF domain R3-QPG (Homo sapiens, UniProt Q14671 828-1176, C935Q;R936P;Q939G)
Method in brief: as §1

PUM1 PUF domain R3-RIC = PUM1 PUF domain R3-RIC (Homo sapiens, UniProt Q14671 828-1176, C935R;R936I;Q939C)
Method in brief: as §1

PUM1 PUF domain R4-DHN = PUM1 PUF domain R4-DHN (Homo sapiens, UniProt Q14671 828-1176, N971D;Q975N)
Method in brief: as §1

PUM1 PUF domain R4-WGD = PUM1 PUF domain R4-WGD (Homo sapiens, UniProt Q14671 828-1176, N971W;H972G;Q975D)
Method in brief: as §1

PUM1 PUF domain R5-QCR = PUM1 PUF domain R5-QCR (Homo sapiens, UniProt Q14671 828-1176, C1007Q;R1008C;Q1011R)
Method in brief: as §1

PUM1 PUF domain R5-DHS = PUM1 PUF domain R5-DHS (Homo sapiens, UniProt Q14671 828-1176, C1007D;R1008H;Q1011S)
Method in brief: as §1

Sequence: GGCUAGAACUAGUGGAUCCCCCGGCGCCCGGCGGCUCGAGCCCGGGUAAGUUUAAAUAGUCUGCAUGCCGCCGGGCGCCAUGCCUGCAGGUCGACUCUAGAAAACAUG
- binding signal (PUM1 PUF domain R7-LFD): 2.92 log2 enrichment (interaction score)

Sequence: GGCUAGAACUAGUGGAUCCCCCGGCGCCCGGCGGCUCGAGCCCGGGUAAGUGUGAAUAGUCUGCAUGCCGCCGGGCGCCAUGCCUGCAGGUCGACUCUAGAAAACAUG
- binding signal (PUM1 PUF domain R5-WGF): 4.79 log2 enrichment (interaction score)
- binding signal (PUM1 PUF domain R5-DME): 2.8 log2 enrichment (interaction score)

Sequence: GGCUAGAACUAGUGGAUCCCCCGGCGCCCGGCGGCUCGAGCCCGGGUAAGUGUAAAUAGUCUGCAUGCCGCCGGGCGCCAUGCCUGCAGGUCGACUCUAGAAAACAUG
- binding signal (PUM1 PUF domain R6-WWA): 4.79 log2 enrichment (interaction score)
- binding signal (PUM1 PUF domain R5-DWM): 2.57 log2 enrichment (interaction score)
- binding signal (PUM1 PUF domain R8-RWH): 4.7 log2 enrichment (interaction score)
- binding signal (PUM1 PUF domain R4-CRV): 2.54 log2 enrichment (interaction score)
- binding signal (PUM1 PUF domain R4-DYL): 6.7 log2 enrichment (interaction score)
- binding signal (PUM1 PUF domain R8-KFT): 4.46 log2 enrichment (interaction score)
- binding signal (PUM1 PUF domain R6-FYA): 4.17 log2 enrichment (interaction score)
- binding signal (PUM1 PUF domain R3-GHH): 3.86 log2 enrichment (interaction score)

Sequence: GGCUAGAACUAGUGGAUCCCCCGGCGCCCGGCGGCUCGAGCCCGGGUAAGUGAAAAUAGUCUGCAUGCCGCCGGGCGCCAUGCCUGCAGGUCGACUCUAGAAAACAUG
- binding signal (PUM1 PUF domain R6-WWA): 2.47 log2 enrichment (interaction score)
- binding signal (PUM1 PUF domain R6-LFT): 6.33 log2 enrichment (interaction score)

Sequence: GGCUAGAACUAGUGGAUCCCCCGGCGCCCGGCGGCUCGAGCCCGGGUAAGUGUAAUUAGUCUGCAUGCCGCCGGGCGCCAUGCCUGCAGGUCGACUCUAGAAAACAUG
- binding signal (PUM1 PUF domain R3-VYY): 5.47 log2 enrichment (interaction score)
- binding signal (PUM1 PUF domain R3-QPG): 3.7 log2 enrichment (interaction score)
- binding signal (PUM1 PUF domain R3-RIC): 3.78 log2 enrichment (interaction score)

Sequence: GGCUAGAACUAGUGGAUCCCCCGGCGCCCGGCGGCUCGAGCCCGGGUAAGUGUACAUAGUCUGCAUGCCGCCGGGCGCCAUGCCUGCAGGUCGACUCUAGAAAACAUG
- binding signal (PUM1 PUF domain R4-DHN): 2.6 log2 enrichment (interaction score)

Sequence: GGCUAGAACUAGUGGAUCCCCCGGCGCCCGGCGGCUCGAGCCCGGGUAAGUGUAUAUAGUCUGCAUGCCGCCGGGCGCCAUGCCUGCAGGUCGACUCUAGAAAACAUG
- binding signal (PUM1 PUF domain R4-DHN): 4.74 log2 enrichment (interaction score)
- binding signal (PUM1 PUF domain R4-WGD): 4.21 log2 enrichment (interaction score)

Sequence: GGCUAGAACUAGUGGAUCCCCCGGCGCCCGGCGGCUCGAGCCCGGGUAAGUGUUAAUAGUCUGCAUGCCGCCGGGCGCCAUGCCUGCAGGUCGACUCUAGAAAACAUG
- binding signal (PUM1 PUF domain R5-QCR): 3.91 log2 enrichment (interaction score)
- binding signal (PUM1 PUF domain R5-DHS): 4.63 log2 enrichment (interaction score)

Sequence: GGCUAGAACUAGUGGAUCCCCCGGCGCCCGGCGGCUCGAGCCCGGGUAAGUGUCAAUAGUCUGCAUGCCGCCGGGCGCCAUGCCUGCAGGUCGACUCUAGAAAACAUG
- binding signal (PUM1 PUF domain R5-QCR): 4.97 log2 enrichment (interaction score)

Sequence: GGCUAGAACUAGUGGAUCCCCCGGCGCCCGGCGGCUCGAGCCCGGGUAAGCGUAAAUAGUCUGCAUGCCGCCGGGCGCCAUGCCUGCAGGUCGACUCUAGAAAACAUG
- binding signal (PUM1 PUF domain R8-RWH): 5.97 log2 enrichment (interaction score)
